Results on 40 compounds are retold here after PubChem BioAssay (NCI).

The panel holds about 83,000 compounds, 20% with a hit somewhere; the sample as a whole holds those more often.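 96-well plates, one dose, 48 hours. Percent growth reported; active if below 10.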 A number with no mark means an inactive call. Activity calls are given as the source filed them.

The assay deals with HCT-116 colon. Description: NCI-60 one-dose screen, 48 h (100 = growth as untreated, 0 = no growth, -100 = all killed). The conditions noted are these: 10 µM. The method, then:
Growth inhibition of the HCT-116 human tumor cell line is measured as a screen for anti-cancer activity. Cells are grown in 96 well plates and exposed to the test compound for 48 hours. Compounds are tested at a single concentration, which is 10^-5 M for most compounds. The reported endpoint is percent growth (GI% or GIPRCNT), where numbers from 0 - 100% represent growth inhibition, and numbers from -100% - 0 represent cell death. For example, a value of 40 represents 60% growth inhibition. A value of 0 means no net growth occurred over the course of the experiment. A value of -40 indicates 40% of cells at the beginning of the experiment died by the end of the experiment. A value of -100 means all cells are dead at the end of the experiment.
NCI-60 Human Tumor Cell Lines Screen was performed using the standard one-dose NCI protocol, which is described in more detail at https://dtp.cancer.gov/discovery_development/nci-60/default.htm.
Compounds with GIPRCNT values below 10 were considered active. Activity score was based on GIPRCNT using the following formula: […]
Score is 0 for GIPRCNT values of 100 or above, 50 for GIPRCNT values of 0, and 100 for GIPRCNT values of -100.
`CC(=O)c1c(O)cc2c3c1OC(C)(C)C1CCC(C)(CC31)O2` (stereo not given): the growth was 86.8%. Take `C=C[C@]1(C)C=C2C(=O)[C@@]3(O)OC(=O)[C@@]4(CCCC(C)(C)[C@H]34)[C@@]2(O)CC1`: the growth is -93.4% (active). Next, `CN(C)Cc1cccs1`: 89%; `O=C(NCCCl)c1cc(Cl)cc(Cl)c1`: 110%; `Cc1ccc(S(=O)(=O)Oc2ccccc2-c2ccccc2)cc1`: 14.6%. Next, `CC(=O)Nc1nc(C)c(C(=O)NNC=O)s1`: 121%. Next, `CC(C)(C)c1ccc(OCCCCCCN2CCNCC2)cc1`: 8.35% (active); `COc1ccc(/C=C2\CCC3C(CCCC34OCCO4)C2=O)cc1` (stereo not given): 92.4%; `Cc1cnc(C=O)c2cccc([N+](=O)[O-])c12`: 17.5%.

On to `Cc1cn(C(=O)/C(Cl)=C(/Cl)C(=O)O)c2ccccc12`, for which the growth is 105%. Next, `COc1ccc(C(C)=O)cc1N1C(=O)C2C(C1=O)C1(c3ccccc3)C(=O)C2(c2ccccc2)C(c2ccc(C)cc2)=C1c1ccc(C)cc1` (stereo not given): 24.3%. Next, `C=CCOc1ccc2c(c1)CC[C@@H]1[C@@H]2CC[C@]2(C)C(=O)/C(=N/O)C[C@@H]12`: 12.2%; `CC(C)/C=N/NC(N)=S`: 8.16% (active); `CCCCCCOc1ccc(/C=C/C(=O)c2ccc(B(O)O)cc2)cc1`: 55.6%. Next, `CCc1nn2c(-c3ccccc3)c(-c3cc(OC)c(OC)c(OC)c3)nc2s1`: 80.8%; `COc1cc(C2C=C(c3ccc(Cl)cc3)N=C3SC(C)=CN32)cc(OC)c1OC` (stereo not given): 50.3%. With `COc1ccc(-c2cn[nH]c2-c2cc(OC)c(OC)c(OC)c2)cc1`, the growth is 0.33% (active). Next, `N=C(N)c1ccc(-c2ccc(-c3ccccc3)s2)s1`: -62% (active); `C[N+]1(CC2CO2)CCCCCC1` (stereo not given): 103%. Next, `O=C(Nc1ccc(OCc2nnc(-c3ccccc3)o2)c(F)c1)Nc1ccc(Cl)c(Cl)c1`: 49.2%; `COc1cc(C2C(C#N)=C(c3c[nH]c4ccccc34)Nc3nc(N)[nH]c(=O)c32)cc(OC)c1OC` (stereo not given): 74%. Next, `CC1(C)CC(OCCCC[P+](c2ccccc2)(c2ccccc2)c2ccccc2)CC(C)(C)N1O`: 12.4%; `COc1cccc(C(=O)NNc2nc(N3CCN(C4CCCCC4)CC3)nc(N3CCN(C(c4ccccc4)c4ccccc4)CC3)n2)c1`: 19%. `NCCNc1ccc2cc(-c3nc4ccccc4[nH]3)c(=O)oc2c1`: the growth is 93.9%. Next, `COc1cc(C(=O)n2nc(N)c3c(C)cc(C)nc32)cc(OC)c1OC`: 70.2%.

With `COc1cc(N=C2C(=O)N(Cc3ccccc3)c3ccccc32)cc(OC)c1OC`, the growth was 99.8%. Next, `Cc1cccc2c1O/C(=C\c1ncc([N+](=O)[O-])n1C)C2=O`: -66.6% (active); `c1ccc(COCC[P+](c2ccccc2)(c2ccccc2)c2ccccc2)cc1`: 5.42% (active); `CCCCCCCC/C=C/CCCCCCCCC1=NCCN1CCO`: 7.94% (active). Turning to `Oc1cc(O)c(Br)cc1Br`, the growth was 97.3%. Next, `COc1ccccc1Cn1cc2c(c1-c1ccccc1)CCc1cnoc1-2`: 20.9%; `CNC(=O)c1cc(Oc2ccc(NC(=O)Nc3ccc(Cl)c(C(C)(C)C)c3)c(F)c2)ccn1`: 19.7%. Next, `COc1cc(CSc2nc3ccc(C)cc3c(=O)n2Cc2ccccc2)cc(OC)c1OC`: 25.2%.

Take `CCCC(C)c1ccc(OCCCCCCN2CCNCC2)cc1` (stereo not given): the growth was -6% (active).

In the case of `CCN1CCOC1C(C)C` (stereo not given), the growth is 102%. As to `CCCCCCCCCCCCCCCCCBr`, the growth is 105%.

Consider `O=[N+]([O-])c1ccc2c(c1)Cc1cc(I)ccc1-2`, for which the growth is 96.2%.

`N#CC1C=Cc2c(ccc3ccccc23)N1C(=O)c1ccccc1` (stereo not given): the growth was 12%.

Turning to `C#CCn1c(-c2cccc(OCCCCl)c2)nc2c1c(=O)n(C)c(=O)n2C`, the growth was 51.9%.

For `Cc1ccccc1C1=N[C@@H](Cc2ccccc2)C(=O)c2c(nc3ccccn23)N1`, the growth was 86.9%.
